HT1080NT lethal: kills 2HG-producing HT-1080-NT fibrosarcoma cells | HT-1080-NT fibrosarcoma viability, CellTiter-Glo ATP luminescence, 48 h | Potency, µM (series often up to 46.1 µM), actives largely listed as cytotoxic | hit rate 1.6% among 360,000 | AID 686970;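 further: NT is the 2HG producing partner of a matched IDH1 knockdown line; nearly all actives have a fitted effect of over 55% in size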
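A 48-hour cytotoxicity screen used HT-1080-NT cells plated 2 hours before compound delivery. ATP-based CellTiter-Glo luminescence measured viability, normalized to DMSO and no-cell controls.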
HepG2 viability: kills HepG2 cells in TGF-b inhibitor counter-screen | HepG2 CAGA-GFP viability, ATP luminescence, 18 h | Potency, µM (titrated, usually from 46.1 µM), actives largely listed as cytotoxic | hit rate 0.76% among 410,000
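HepG2 CAGA-GFP cells (1000/well, DMEM with 1% FBS) received compound, then TGF-beta at 500 pg/mL final, and were incubated 18 hours at 37 degrees C. Viability was read by CellTiter-Glo luminescence. Media-only wells were set as complete cell-killing and DMSO as no toxicity.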
HT1080 IDH1KD tx: toxicity to HT-1080 IDH1 knockdown cells (counter line) | HT-1080 IDH1 knockdown viability, ATP luminescence, 48 h | Potency, µM (series often up to 46.1 µM), usual class: cytotoxic | hit rate 2% among 360,000 | AID 686971
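Assay cells: HT-1080 with IDH1 knockdown, 750 per well, RPMI/5% FBS. Exposure: 48 h at 37 °C following 2 h pre-incubation. Read: CellTiter-Glo luminescence; fitted concentration-response, curve class assigned.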
DT40 TDP1 no CPT: qHTS for Inhibitors of human tyrosyl-DNA phosphodiesterase 1 (TDP1): qHTS in cells in absence of CPT | hit rate 15% among 420,000 | Potency, µM (series often up to 46.2 µM), actives largely listed as inhibitors | DT40 Tdp1-/- hTDP1 cells, no CPT, ATP luminescence, 48 h; further: nearly all actives have a fitted effect of over 55% in size
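Growth of hTDP1-complemented DT40 Tdp1-knockout cells is measured by ATP luminescence after at least 48 hr compound exposure at 37 °C, with DMSO substituting for the 20 nM CPT used in the parallel screen.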
TDP1 cell CPT: DT40-hTDP1 cell growth loss with CPT. chicken DT40 Tdp1-/-;hTDP1 cells + 20 nM CPT, ATP luminescence, 48 h. Potency, µM (series often up to 46.2 µM), usual class: inhibitors. hit rate 12% among 420,000; further: nearly all actives have a fitted effect of over 55% in size
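Chicken DT40 Tdp1-/- cells complemented with human TDP1, 400 cells/well, exposed to compounds plus 20 nM camptothecin for at least 48 h at 37 C; viability read as ATP content by CellTiter-Glo luminescence.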
TGFb SMAD3 inh: TGF-b pathway inhibition; hit rate 1.2% among 410,000; HepG2 CAGA-GFP TGF-b/SMAD3 reporter, GFP fluorescence, 18 h; TGF-beta stimulated, 500 pg/mL final; Potency, µM (top dose mostly 46.1 µM), most hits filed as inhibitors; further: nearly all actives have a fitted effect of over 65% in size
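HEPG2 CAGA-GFP reporter cells (1000/well, DMEM with 1% FBS) received compounds, then recombinant TGF-beta at 500 pg/mL final for 18 hours at 37 degrees C. Per-cell GFP summed per well was normalised to unstimulated and stimulated DMSO controls before curve fitting.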
Numbers stand for hits; - = inactive; ? = inconclusive; . = no result shown; ! = a repeat was not active. Only some compounds are listed: those with a hit (about 17% of all), similar ones and a draw of the others. The call rests on the fitted dose curve; in most records, active means well fitted curve in the direction sought with a large enough effect; inconclusive means small, poorly fitted or top-dose-only effect, or another doubt; inactive means no such curve, though single readings can be large; an effect the other way counts as inactive or inconclusive.

SMILES	HT1080NT lethal	HepG2 viability	HT1080 IDH1KD tx	DT40 TDP1 no CPT	TDP1 cell CPT	TGFb SMAD3 inh
Cc1ccccc1-n1c(-c2ccco2)nc2ccccc2c1=O	-	-	-	9.2µM	11.6µM	-
N/C(Cc1ccc(Cl)cc1)=N\OC(=O)c1cccc2ccccc12	?	-	?	29.1µM	?	-
O=C(NCCc1ccc(Cl)cc1)c1ccc(Nc2nc3ccccc3n3nnnc23)cc1	.	-	.	10.3µM	?	-
CCOP(=O)(/C=C(\Cl)c1ccccc1)C(O)c1ccc(F)cc1 (configuration not stated)	-	-	-	16µM	?	-
OCC1OC(n2cnc3cc(Cl)c(Cl)cc32)C(O)C1O (configuration not stated)	?	-	?	?	15µM!	?
COCCNC(=O)N1[C@H]2CC[C@@H]1C(C(=O)OC)=C(c1ccc(-c3ccccc3)c(F)c1)C2	-	-	-	1.8µM	1.8µM	?
COc1cc(C(c2c(O)c3ccccc3oc2=O)c2c(C)n(C)n(-c3ccccc3)c2=O)ccc1OCC(=O)O (configuration not stated)	.	-	.	-	-	-
C[C@@H]1O[C@@H](O[C@@H]2C=C3CC[C@@H]4[C@H](CC[C@]5(C)[C@@H](c6ccc(=O)oc6)CC[C@]45O)[C@@]3(C)CC2)[C@H](O)[C@H](O)[C@H]1O	.	.	.	0.128µM	0.143µM	.
CCCNC1=C(C)C(=O)C2=C(C1=O)C(COC(N)=O)[C@]1(OC)C3NC3CN21 (some centres not stated)	-	-	-	0.26µM	?	-
COc1ccc(NC(=O)Cn2c(=O)oc3cc(S(=O)(=O)NCc4ccccc4)ccc32)c(OC)c1	.	-	.	6.5µM	8.2µM	-
O=C1CC(c2c(F)cccc2Cl)c2c(c3ccccc3oc2=O)O1 (configuration not stated)	.	-	.	-	-	-
CC(=O)NC(Cc1ccc(N(CCCl)CCCl)cc1)C(=O)NC(C(=O)O)C(C)C (configuration not stated)	-	-	-	-	-	-
O=C1CN=C(c2ccccc2)c2cc(Br)ccc2N1	-	-	-	?	-	-
O=C1NC(c2cc3ccccc3nc2Cl)Nc2ccccc21 (configuration not stated)	-	-	-	?	-	-
CN1CC[C@@]2(CCCN(C(=O)c3csnn3)C2)C1	.	.	.	-	-	.
Cc1cccc2nc(-c3ccccc3)c(-c3ccc(CN4CCC(n5c(=O)[nH]c6ccccc65)CC4)cc3)nc12	?	.	?	13µM	9.2µM	.
O=C(c1cccnc1)N1Cc2ccccc2-n2nncc2C1	-	-	-	-	-	-
COc1ccc(/C=C/C2=CCN(C)CC2)cc1	-	-	-	-	-	-
CN1CCN(c2ccc(Cl)cc2N)CC1	-	-	-	-	-	-
COc1cccc(C(=O)C2CCCN(Cc3ccccn3)C2)c1 (configuration not stated)	-	-	-	?	-	-
C[C@]12CC[C@H]3[C@@H](CC[C@@]45O[C@@H]4C(O)=C(C#N)C[C@]35C)[C@@H]1CC[C@@H]2O	.	.	.	?	-	.
CSc1ncc(/C=C2/C(=O)NC(=O)N(C)C2=O)cn1	-	-	-	-	-	-
CS(=O)(=O)N1Cc2ccccc2-n2nncc2C1	-	-	-	-	-	-
COc1cccc(NC(=O)c2cccn(Cc3ccccc3C)c2=O)c1	.	-	.	25.9µM	?	?
O=C1NC(=O)C(CCc2ccncc2)(CCc2ccncc2)C(=O)N1Cc1ccc(F)cc1	-	-	-	?	14.6µM	-
SMILES	HT1080NT lethal	HepG2 viability	HT1080 IDH1KD tx	DT40 TDP1 no CPT	TDP1 cell CPT	TGFb SMAD3 inh
CCCCn1c(-c2nn(C)cc2Cl)n[nH]c1=S	-	-	-	?	-	-
Cc1c(C(=O)OC2CCCCC2)[nH]c2c1C(=O)CC(c1ccccc1)C2 (configuration not stated)	.	-	.	2.1µM	4.6µM	-
CN1CCCC2(CCN(C(=O)c3ccncc3)CC2)C1	.	.	.	-	-	.
Cc1ccc(-c2nc3ccc(Cl)cn3c2Nc2ccccc2C)s1	.	-	.	16µM	21µM	-
O=C1CC2OCC=C3CN4CC[C@]56c7ccccc7N1[C@H]5[C@H]2C3C[C@H]46 (some centres not stated)	.	.	.	-	.	.
COC(=O)C1=C(c2ccc(C(C)=O)cc2)C[C@@H]2CC[C@H]1N2C(=O)N1CCCCC1	-	-	-	16.4µM	20.6µM	-
COP(N)(=O)SC (configuration not stated)	.	.	.	-	-	.
CC/C(=N\NC(=S)Nc1ccccc1)c1c(O)[nH]c(=O)[nH]c1=O	-	-	-	-	-	-
C[C@]12CC[C@H](O)C[C@H]1CC[C@@H]1[C@@H]2C[C@@H](O)[C@]2(C)[C@@H](C3=CC(=O)OC3)CC[C@]12O	2.1µM	-	0.82µM	?	-	10µM
CC[C@]1(O)CC(O[C@@H]2CC(N(C)C)C(O)C(C)O2)c2c(cc3c(c2O)C(=O)c2c(O)ccc(O)c2C3=O)C1C(=O)OC (some centres not stated)	.	.	.	1.3µM	1.5µM	.

Screens deposited in PubChem BioAssay by National Center for Advancing Translational Sciences (NCATS).
